# Reference: PubChem BioAssay AID1159580 (chemical genetic matrix, 2015)
# “And” between values parts separate entries of the source, which are not always exact repeats. Equal entries are not always repeated. Out of some 5,500 compounds screened, about 2,000 (36%) were called active. Not shown: some 18% with an inconclusive outcome. The list shows a part of the results. Unmarked numbers belong to inactive results. No stated cut-off is given here; in the data, active means normalized growth mostly below about 0.91 (no sharp cut-off); inconclusive means no clear call, values can overlap the other calls; inactive means mostly above about 0.92.
# Experiment: chemical genetic growth profiling, strain panel (AID 1159580);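 further: tested at 20 µM; growth read once vehicle control cultures reached saturation at 30 °C; 1 = growth at the plate median or of vehicle wells; lower values mean less growth of the strain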
# Details: S. cerevisiae deletion strains, growth OD
smiles,measurement,setting,value
CCCSc1ccc2nc(NC(=O)OC)[nH]c2c1,normalized growth,"locus YAL013W, strain DEP1, hits give low values",0.995
same,normalized growth,"locus YAL021C, strain ccr4, hits give low values",1.01
same,normalized growth,"locus YAL026C, strain drs2, hits give low values",1.01
same,normalized growth,"locus YAL030W, strain snc1, hits give low values",1
same,normalized growth,"locus YBL061C, strain skt5, hits give low values",1.01
same,normalized growth,"locus YBR009C, strain hhf1, hits give low values",1.01
same,normalized growth,"locus YBR021W, strain FUR4, hits give low values",1.2 [resistant] (active)
same,normalized growth,"locus YBR023C, strain chs3, hits give low values",1.01
same,normalized growth,"locus YBR171W, strain sec66, hits give low values",1.02
same,normalized growth,"locus YBR229C, strain ROT2, hits give low values",0.992
same,normalized growth,"locus YBR231C, strain swc5, hits give low values",0.922
same,normalized growth,"locus YBR279W, strain paf1, hits give low values",1.01
same,normalized growth,"locus YCL011C, strain gbp2, hits give low values",1.01
same,normalized growth,"locus YCL016C, strain dcc1, hits give low values",1.01
same,normalized growth,"locus YCL029C, strain bik1, hits give low values",0.82 (active)
same,normalized growth,"locus YCL061C, strain MRC1, hits give low values",1.01
same,normalized growth,"locus YCL069W, strain vba3, hits give low values",1.01
same,normalized growth,"locus YCR088W, strain abp1, hits give low values",1.01
same,normalized growth,"locus YDL005C, strain med2, hits give low values",1.03
same,normalized growth,"locus YDL035C, strain GPR1, hits give low values",0.99
same,normalized growth,"locus YDL040C, strain nat1, hits give low values",1.01
same,normalized growth,"locus YDL074C, strain BRE1, hits give low values",0.866
same,normalized growth,"locus YDL101C, strain DUN1, hits give low values",0.993
same,normalized growth,"locus YDL134C, strain PPH21, hits give low values",1.01
same,normalized growth,"locus YDL185W, strain tfp1, hits give low values",0.93
same,normalized growth,"locus YDL192W, strain arf1, hits give low values",0.971
same,normalized growth,"locus YDR001C, strain nth1, hits give low values",1.01
same,normalized growth,"locus YDR069C, strain doa4, hits give low values",0.998
same,normalized growth,"locus YDR101C, strain arx1, hits give low values",0.961
same,normalized growth,"locus YDR137W, strain rgp1, hits give low values",0.862
same,normalized growth,"locus YDR150W, strain NUM1, hits give low values",0.977
same,normalized growth,"locus YDR159W, strain sac3, hits give low values",1.04
same,normalized growth,"locus YDR162C, strain NBP2, hits give low values",0.993
same,normalized growth,"locus YDR195W, strain ref2",1.15 [resistant] (active)
same,normalized growth,"locus YDR297W, strain sur2, hits give low values",1.01
same,normalized growth,"locus YDR318W, strain mcm21, hits give low values",0.956
same,normalized growth,"locus YDR334W, strain swr1, hits give low values",0.962
same,normalized growth,"locus YDR335W, strain msn5, hits give low values",1.02
same,normalized growth,"locus YDR388W, hits give low values",0.969
same,normalized growth,"locus YDR392W, strain spt3, hits give low values",0.967
same,normalized growth,"locus YDR502C, strain sam2, hits give low values",0.966
same,normalized growth,"locus YEL003W, strain gim4, hits give low values",0.446 (active)
same,normalized growth,"locus YEL037C, strain rad23, hits give low values",1
same,normalized growth,"locus YEL061C, strain CIN8 (second series), hits give low values",1.01
same,normalized growth,"locus YEL061C, strain CIN8, hits give low values",0.997
same,normalized growth,"locus YER015W, strain faa2, hits give low values",1
same,normalized growth,"locus YER016W, strain bim1, hits give low values",1.01
same,normalized growth,"locus YER110C, hits give low values",0.976
same,normalized growth,"locus YER111C, strain swi4, hits give low values",1.02
same,normalized growth,"locus YER155C, strain BEM2 (second series), hits give low values",0.999
same,normalized growth,"locus YER155C, strain BEM2, hits give low values",0.991
same,normalized growth,"locus YER167W, strain BCK2, hits give low values",0.988
same,normalized growth,"locus YFR010W, strain ubp6, hits give low values",1.02
same,normalized growth,"locus YGL078C, strain dbp3, hits give low values",0.955
same,normalized growth,"locus YGL086W, strain mad1, hits give low values",0.974
same,normalized growth,"locus YGL167C, strain pmr1, hits give low values",1.02
same,normalized growth,"locus YGL173C, strain kem1, hits give low values",1.02
same,normalized growth,"locus YGL227W, strain vid30, hits give low values",1
same,normalized growth,"locus YGL240W, strain doc1, hits give low values",1.01
same,normalized growth,"locus YGL248W, strain PDE1, hits give low values",0.996
same,normalized growth,"locus YGL253W, strain hxk2, hits give low values",1.01
same,normalized growth,"locus YGR078C, strain PAC10, hits give low values",0.11 (active)
same,normalized growth,"locus YGR135W, strain pre9, hits give low values",0.944
same,normalized growth,"locus YGR229C, strain SMI1, hits give low values",0.968
same,normalized growth,"locus YGR252W, strain gcn5, hits give low values",1.16
same,normalized growth,"locus YHR013C, strain ard1, hits give low values",1.01
same,normalized growth,"locus YHR027C, strain rpn1, hits give low values",1.01
same,normalized growth,"locus YHR030C, strain SLT2, hits give low values",0.99 and 0.897
same,normalized growth,"locus YHR079C, strain IRE1 (second series), hits give low values",0.942
same,normalized growth,"locus YHR079C, strain IRE1, hits give low values",0.933
same,normalized growth,"locus YHR094C, strain hxt1, hits give low values",0.965
same,normalized growth,"locus YHR129C, strain ARP1, hits give low values",0.983
same,normalized growth,"locus YHR142W, strain chs7, hits give low values",1.01
same,normalized growth,"locus YHR200W, strain rpn10, hits give low values",0.951
same,normalized growth,"locus YIL066C, strain RNR3, hits give low values",0.98
same,normalized growth,"locus YIL073C, strain SPO22, hits give low values",0.894
same,normalized growth,"locus YIL125W, strain kgd1, hits give low values",0.98
same,normalized growth,"locus YIR030C, strain dcg1, hits give low values",0.983
same,normalized growth,"locus YJL092W, strain hpr5, hits give low values",1
same,normalized growth,"locus YJL095W, strain BCK1 (second series), hits give low values",1.01
same,normalized growth,"locus YJL095W, strain BCK1, hits give low values",0.95 and 0.922
same,normalized growth,"locus YJL115W, strain asf1, hits give low values",1.02
same,normalized growth,"locus YJL129C, strain trk1, hits give low values",1.01
same,normalized growth,"locus YJL134W, strain LCB3, hits give low values",0.992
same,normalized growth,"locus YJL154C, strain vps35, hits give low values",1
same,normalized growth,"locus YJL164C, strain tpk1, hits give low values",1.01
same,normalized growth,"locus YJL166W, strain qcr8, hits give low values",1
same,normalized growth,"locus YJL168C, strain set2, hits give low values",0.969
same,normalized growth,"locus YJL187C, strain SWE1 (second series), hits give low values",0.963
same,normalized growth,"locus YJL187C, strain SWE1, hits give low values",1
same,normalized growth,"locus YJR043C, strain POL32, hits give low values",0.967
same,normalized growth,"locus YJR066W, strain TOR1, hits give low values",0.909
